Measured values reported in PubChem BioAssay (Tox21).
The source made the active and inactive calls. A call without a number means that no potency is given here. Unless noted, the call rests on the fitted dose curve; in most records, active means well fitted curve in the direction sought with a large enough effect in the repeat runs; inconclusive means weak or mixed curves; inactive means no such curve, though single readings can be large; an effect the other way counts as inactive or inconclusive.

Columns and labels:
[1] = qHTS assay to identify small molecule antagonists of the thyroid receptor (TR) signaling pathway - cell viability counter screen (AID 743064); further: nearly all actives have a fitted effect of over 50% in size; further: potency means the concentration at half of the fitted maximal effect
Procedure, shortened: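 Counter screen for cytotoxicity: compound plus T3 (1 nM final) on GH3.TRE-Luc cells, 23.5 h at 37 °C, then fluorescence viability readout with CellTiter-Fluor.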

[2] = test system: thyroid hormone receptor (rat, GH3 cells); test: qHTS assay to identify small molecule agonists of the thyroid receptor (TR) signaling pathway (AID 743066; calls by dose curve)
[3] = qHTS assay to identify small molecule antagonists of the estrogen receptor alpha (ER-alpha) signaling pathway - cell viability counter screen (AID 743074; calls by dose curve;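 further: HEK293 cells carrying ER-alpha-UAS-bla reporter stimulated with 17beta-estradiol; nearly all actives have a fitted effect of over 45% in size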; further: potency means the concentration at half of the fitted maximal effect)
[4] = qHTS assay to identify small molecule antagonists of the estrogen receptor alpha (ER-alpha) signaling pathway using the BG1 cell line - cell viability counter screen (AID 743081);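 further: compound given together with 17beta-estradiol as the ER stimulus; nearly all actives have a fitted effect of over 45% in size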; further: potency means the concentration at half of the fitted maximal effect
[5] = biological target: Aromatase (Homo sapiens) (UniProt P11511); test: qHTS assay to identify aromatase inhibitors (AID 743083); further: nearly all actives have a fitted effect of over 55% in size; further: potency means the concentration at half of the fitted maximal effect
Aromatase (Homo sapiens), sequence (P11511 whole entry, looked up): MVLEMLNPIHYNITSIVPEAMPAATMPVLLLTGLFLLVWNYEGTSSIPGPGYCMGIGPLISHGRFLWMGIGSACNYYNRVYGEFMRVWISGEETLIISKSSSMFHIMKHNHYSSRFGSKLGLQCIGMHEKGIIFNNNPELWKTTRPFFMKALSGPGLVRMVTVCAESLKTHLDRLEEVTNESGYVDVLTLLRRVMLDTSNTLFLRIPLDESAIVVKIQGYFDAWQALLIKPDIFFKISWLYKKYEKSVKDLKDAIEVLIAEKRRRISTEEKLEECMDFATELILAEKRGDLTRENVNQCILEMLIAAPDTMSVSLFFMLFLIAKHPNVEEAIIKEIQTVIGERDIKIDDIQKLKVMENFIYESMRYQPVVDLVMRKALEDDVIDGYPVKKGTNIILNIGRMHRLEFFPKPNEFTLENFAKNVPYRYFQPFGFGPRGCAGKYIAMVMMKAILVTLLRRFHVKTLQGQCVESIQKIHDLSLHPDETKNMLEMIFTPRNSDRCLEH

[6] = qHTS assay to identify aromatase inhibitors - cell viability counter screen (AID 743084);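 further: cells stimulated with testosterone during compound exposure; nearly all actives have a fitted effect of over 55% in size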; further: potency means the concentration at half of the fitted maximal effect
[7] = biological target: Aryl hydrocarbon receptor (Homo sapiens) (UniProt P35869); test: qHTS assay to identify small molecule that activate the aryl hydrocarbon receptor (AhR) signaling pathway (AID 743085); further: nearly all actives have a fitted effect of over 15% in size; further: potency means the concentration at half of the fitted maximal effect;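 on activation: HG2L7.5c1 human HepG2 liver cells with stably integrated DRE-driven firefly reporter; series mostly up to about 70 µM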
Aryl hydrocarbon receptor (Homo sapiens), sequence (P35869 whole entry, looked up): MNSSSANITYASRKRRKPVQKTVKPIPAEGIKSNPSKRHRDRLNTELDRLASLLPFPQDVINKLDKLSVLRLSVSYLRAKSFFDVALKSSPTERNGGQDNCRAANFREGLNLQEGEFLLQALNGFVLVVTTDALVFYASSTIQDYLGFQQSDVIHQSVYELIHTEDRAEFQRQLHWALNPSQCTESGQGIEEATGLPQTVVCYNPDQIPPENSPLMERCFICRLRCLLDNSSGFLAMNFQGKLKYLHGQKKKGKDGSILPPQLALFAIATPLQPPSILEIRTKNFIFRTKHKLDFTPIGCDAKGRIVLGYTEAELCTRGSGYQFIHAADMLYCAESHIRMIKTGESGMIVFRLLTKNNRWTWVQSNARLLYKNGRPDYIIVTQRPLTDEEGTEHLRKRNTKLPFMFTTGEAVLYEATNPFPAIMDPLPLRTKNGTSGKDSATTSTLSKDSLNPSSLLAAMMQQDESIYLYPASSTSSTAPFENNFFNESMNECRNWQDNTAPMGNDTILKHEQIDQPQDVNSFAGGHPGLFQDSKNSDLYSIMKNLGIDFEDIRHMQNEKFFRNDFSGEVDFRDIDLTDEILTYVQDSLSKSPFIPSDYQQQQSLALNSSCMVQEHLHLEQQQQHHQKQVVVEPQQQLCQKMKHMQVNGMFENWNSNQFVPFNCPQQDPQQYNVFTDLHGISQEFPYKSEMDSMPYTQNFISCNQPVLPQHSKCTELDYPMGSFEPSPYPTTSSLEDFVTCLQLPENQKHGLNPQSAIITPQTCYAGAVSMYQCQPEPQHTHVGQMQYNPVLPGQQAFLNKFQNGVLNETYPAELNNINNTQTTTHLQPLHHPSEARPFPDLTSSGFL
Procedure, shortened: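 Measured in HG2L7.5c1 cells: CellTiter-Fluor signal (30 min incubation, 37C) for viability, then luciferase luminescence (30 min, room temperature). Compound contact time was 24 h at 37C, following a 5 h pre-incubation.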

[8] = qHTS assay to identify small molecule that activate the aryl hydrocarbon receptor (AhR) signaling pathway - cell viability counter screen (AID 743086); further: nearly all actives have a fitted effect of over 45% in size; further: potency means the concentration at half of the fitted maximal effect
Procedure, shortened: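 Cytotoxicity counter screen: CellTiter-Fluor signal (30 min, 37 C) in 4000 HepG2 cells/well carrying the DRE-luciferase reporter, following 24 h compound exposure at 37 C.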

[9] = biological target: Peroxisome proliferator-activated receptor gamma (Homo sapiens) (UniProt P37231); test: qHTS assay to identify small molecule agonists of the peroxisome proliferator-activated receptor gamma (PPARg) signaling pathway (AID 743094; active means well fitted activation curve with a large enough effect in the signal ratio in the repeat runs, not every such curve was filed as active; inconclusive means weak or mixed curves, or effect the other way; inactive means no such curve, though single readings can be large or run the other way; the % refers to the signal ratio)
Peroxisome proliferator-activated receptor gamma (Homo sapiens), sequence (P37231 whole entry, looked up): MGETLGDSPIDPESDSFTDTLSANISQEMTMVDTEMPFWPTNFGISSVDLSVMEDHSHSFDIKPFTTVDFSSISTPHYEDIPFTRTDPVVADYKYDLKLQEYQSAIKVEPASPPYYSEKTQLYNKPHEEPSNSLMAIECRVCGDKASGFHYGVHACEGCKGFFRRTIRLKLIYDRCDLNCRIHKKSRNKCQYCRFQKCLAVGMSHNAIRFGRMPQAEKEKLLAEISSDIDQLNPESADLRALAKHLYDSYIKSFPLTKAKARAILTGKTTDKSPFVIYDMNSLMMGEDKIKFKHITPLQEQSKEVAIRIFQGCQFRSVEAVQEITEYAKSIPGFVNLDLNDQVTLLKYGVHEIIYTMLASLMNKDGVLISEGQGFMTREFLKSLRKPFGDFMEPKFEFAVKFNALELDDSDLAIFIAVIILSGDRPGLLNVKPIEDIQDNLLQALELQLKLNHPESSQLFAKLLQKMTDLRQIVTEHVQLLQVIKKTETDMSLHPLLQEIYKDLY
Procedure, shortened: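 Reporter activation was scored by fluorescence of cleaved LiveBLAzer B/G substrate (1 h, room temperature) in PPARg-bla HEK293H cells previously treated 17 h at 37C with DMSO-dissolved compounds.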

[10] = biological target: Estrogen receptor (Homo sapiens) (UniProt P03372); test: qHTS assay to identify small molecule antagonists of the estrogen receptor alpha (ER-alpha) signaling pathway (AID 743069; active means well fitted curve in the direction sought with a large enough effect in the signal ratio in the repeat runs, not every such curve was filed as active; inconclusive means weak or mixed curves, or effect the other way; inactive means no such curve, though single readings can be large or run the other way; the % refers to the signal ratio; further: potency means the concentration at half of the fitted maximal effect)
Estrogen receptor (Homo sapiens), sequence (P03372 whole entry, looked up): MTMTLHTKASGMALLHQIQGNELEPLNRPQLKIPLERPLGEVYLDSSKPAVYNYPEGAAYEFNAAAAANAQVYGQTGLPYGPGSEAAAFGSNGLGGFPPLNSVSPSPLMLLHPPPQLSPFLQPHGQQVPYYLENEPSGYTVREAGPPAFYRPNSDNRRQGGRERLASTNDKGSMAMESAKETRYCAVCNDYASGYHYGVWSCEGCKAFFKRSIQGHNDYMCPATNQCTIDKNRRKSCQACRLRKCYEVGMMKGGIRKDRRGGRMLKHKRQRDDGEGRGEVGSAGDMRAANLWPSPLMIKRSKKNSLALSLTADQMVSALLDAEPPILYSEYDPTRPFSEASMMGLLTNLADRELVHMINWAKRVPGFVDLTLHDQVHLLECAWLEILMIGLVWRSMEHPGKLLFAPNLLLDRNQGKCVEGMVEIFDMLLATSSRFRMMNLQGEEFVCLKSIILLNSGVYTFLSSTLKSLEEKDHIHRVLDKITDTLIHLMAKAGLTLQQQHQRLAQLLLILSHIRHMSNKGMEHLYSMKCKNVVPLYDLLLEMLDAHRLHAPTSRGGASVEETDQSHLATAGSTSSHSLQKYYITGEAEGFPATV
Procedure, shortened: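 Antagonist mode: compounds in DMSO were co-added with 17beta-estradiol to ER-alpha-bla HEK293 cells (2% charcoal-stripped serum) and left 18 h at 37C. Reporter inhibition was measured as FRET fluorescence after 2 h LiveBLAzer substrate at room temperature.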

[11] = biological target: Estrogen receptor (Homo sapiens) (UniProt P03372); test: qHTS assay to identify small molecule agonists of the estrogen receptor alpha (ER-alpha) signaling pathway (AID 743075; calls by dose curve;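 further: HEK293 GripTite cells with ER-alpha and UAS-driven beta-lactamase reporter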; further: potency means the concentration at half of the fitted maximal effect)
[12] = qHTS assay to identify small molecule antagonists of the estrogen receptor alpha (ER-alpha) signaling pathway using the BG1 cell line (AID 743080; calls by dose curve;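 further: BG1 cells stimulated with 17beta-estradiol alongside compound; series mostly up to about 70 µM; nearly all actives have a fitted effect of over 25% in size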)
Procedure, shortened: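 Quantitative HTS on the Tox21 10K library: BG1 cells with endogenous ER-alpha and ERE-luciferase reporter, 17beta-estradiol stimulation, 21.5 h compound exposure, luminescence endpoint with parallel fluorescence cytotoxicity counter-read.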

[13] = qHTS assay for small molecule agonists of the antioxidant response element (ARE) signaling pathway - cell viability counter screen (AID 743203; calls by dose curve; further: potency means the concentration at half of the fitted maximal effect; nearly all actives have a fitted effect of over 55% in size)
Procedure, shortened: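 Viability counter screen: stably transfected ARE-bla HepG2 line, 16 hrs compound exposure at 37C/5% CO2, ATP-based CellTiter-Glo luminescence measured in the reporter wells.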

[14] = qHTS assay for small molecule activators of the heat shock response signaling pathway - cell viability counter screen (AID 743209); further: nearly all actives have a fitted effect of over 50% in size; further: potency means the concentration at half of the fitted maximal effect
Procedure, shortened: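 Viability of HSE-bla HeLa cells is measured with CellTiter-Glo in the wells already used for the reporter read. Compound exposure lasts 5 h at 37 C, and luminescence is read after 30 min at room temperature.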

[15] = biological target: Estrogen receptor (Homo sapiens) (UniProt P03372); test: qHTS assay to identify small molecule agonists of the estrogen receptor alpha (ER-alpha) signaling pathway using the BG1 cell line (AID 743079); further: nearly all actives have a fitted effect of over 20% in size; further: potency means the concentration at half of the fitted maximal effect
[16] = qHTS assay for small molecule activators of the heat shock response signaling pathway (AID 743210; active means well fitted activation curve with a large enough effect in the signal ratio in the repeat runs, with a control signal flat, not every such curve was filed as active; inconclusive means weak or mixed curves; the % refers to the signal ratio; further: series mostly up to about 63 µM)
Procedure, shortened: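 Compound exposure lasted 5 h at 37 C in HeLa cells carrying a heat-shock-element-driven beta-lactamase reporter. Read-out: fluorescence intensity after 2.5 h room-temperature loading with LiveBLAzer B/G FRET substrate.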

[17] = qHTS assay to identify small molecule antagonists of the thyroid receptor (TR) signaling pathway (AID 743065); further: nearly all actives have a fitted effect of over 55% in size; further: potency means the concentration at half of the fitted maximal effect
Procedure, shortened: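 Antagonism measured as loss of luciferase signal in GH3 cells stably carrying a TRE-luciferase reporter, co-treated with compound and T3 (1 nM final) for 23.5 h at 37 C. Viability was read in the same well by CellTiter-Fluor.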

[18] = qHTS assay to identify small molecule antagonists of the peroxisome proliferator-activated receptor gamma (PPARg) signaling pathway - cell viability counter screen (AID 743194)
Procedure, shortened: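 Viability was measured as CellTiter-Glo luminescence in GeneBLAzer PPARg UAS-bla HEK293H cells. These cells had been exposed 17 h at 37 C to compounds together with rosiglitazone at 50 nM final, with the beta-lactamase readout taken in the same wells.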

SMILES	Potency [1]	Potency [2]	Potency [3]	Potency [4]	Potency [5]	Potency [6]	Potency [7]	Potency [8]	Potency [9]	Potency [10]	Potency [11]	Potency [12]	Potency [13]	Potency [14]	Potency [15]	outcome [16]	Potency [17]	Potency [18]
O=C(O)/C=C/C(O)c1ccc(Cl)cc1 (configuration not stated)	inactive	inactive	inactive	inactive	inactive	inactive	inactive	inactive	inactive	–	–	–	–	–	–	–	–	–
CC(Cc1ccc(O)c(O)c1)C(C)Cc1ccc(O)c(O)c1 (configuration not stated)	13.7 µM (active)	inactive	–	inactive	inactive	–	inactive	–	–	54.9 µM [inconclusive] (active)	0.0174 µM [inconclusive] (active)	inactive	61.1 µM (active)	inactive	–	–	–	–
CN1C(=O)C[C@@H](C(=O)N[C@@H](Cc2cnc[nH]2)C(=O)N2CCC[C@H]2C(N)=O)NC1=O	inactive	inactive	inactive	inactive	inactive	inactive	–	inactive	inactive	inactive	inactive	inactive	–	–	inactive	–	–	–
CC(C)(COP(=O)(O)OP(=O)(O)OC[C@H]1O[C@@H](n2cnc3c(N)ncnc32)[C@H](O)[C@@H]1OP(=O)(O)O)C(O)C(=O)NCCC(=O)NCCS (some centres not stated)	inactive	inactive	inactive	inactive	inactive	inactive	–	inactive	inactive	inactive	inactive	inactive	–	–	26.6 µM (active)	–	–	–
O=C1[O][Bi][O]c2ccccc21	inactive	inactive	inactive	inactive	inactive	inactive	–	inactive	–	inactive	inactive	inactive	–	–	inactive	–	–	–
COc1c(O)cc2c(c1O)[C@@H]1O[C@H](CO)[C@@H](O)[C@H](O)[C@H]1OC2=O	inactive	inactive	–	inactive	inactive	inactive	inactive	inactive	inactive	inactive	inactive	inactive	–	–	inactive	–	–	–
O=S(=O)(O)CC(S)CS (configuration not stated)	inactive	inactive	inactive	inactive	inactive	inactive	inactive	inactive	inactive	–	–	–	–	–	–	–	–	–
CN1CCN(CCCN2c3ccccc3Sc3ccc(Cl)cc32)CC1	6.68 µM (active)	–	–	–	–	–	9.44 µM (active)	23.7 µM (active)	–	–	inactive	inactive	29.8 µM (active)	inactive	–	inactive	–	–
CCOc1ccc(S(=O)(=O)O)c2cccnc12	–	inactive	inactive	inactive	inactive	inactive	–	inactive	–	inactive	23.9 µM [inconclusive] (active)	inactive	–	–	6.68 µM (active)	–	inactive	–
CN1C(C(=O)Nc2ccccn2)C(=O)c2sc(Cl)cc2S1(=O)=O (configuration not stated)	–	inactive	inactive	–	inactive	inactive	inactive	inactive	inactive	inactive	inactive	inactive	–	–	inactive	–	inactive	–
Cc1cc(F)ccc1-c1cc(N2CC[C@@H](O)[C@H]2CO)ncc1N(C)C(=O)C(C)(C)c1cc(C(F)(F)F)cc(C(F)(F)F)c1	10.7 µM (active)	–	43 µM (active)	–	24 µM (active)	42.6 µM (active)	inactive	38 µM (active)	–	–	–	–	21.4 µM (active)	19.2 µM (active)	–	–	–	43 µM (active)
CCc1cn([C@H]2C[C@H](O)[C@@H](CO)O2)c(=O)[nH]c1=O	–	inactive	inactive	inactive	inactive	inactive	–	inactive	inactive	–	–	–	–	–	–	–	inactive	–
CO/N=C(\C(=O)N[C@@H]1C(=O)N2C(C(=O)[O-])=C(C[n+]3ccc(N)n3CCO)CS[C@H]12)c1csc(N)n1	inactive	–	inactive	inactive	inactive	inactive	inactive	inactive	inactive	–	–	–	–	–	–	–	–	–
O=C1CC[C@@H](C(=O)N[C@H]2C[C@@H]2c2ccccc2)N1	inactive	–	inactive	inactive	inactive	inactive	–	inactive	inactive	inactive	inactive	inactive	–	–	inactive	–	–	–
Cc1onc(-c2c(F)cccc2Cl)c1C(=O)N[C@@H]1C(=O)N2[C@@H]1SC(C)(C)[C@@H]2C(=O)O	inactive	inactive	inactive	inactive	inactive	inactive	inactive	inactive	inactive	–	–	–	–	–	–	–	–	–
Nc1ccc(N)c([N+](=O)[O-])c1	32.5 µM (active)	inactive	–	–	inactive	61.1 µM (active)	24.3 µM (active)	–	–	–	–	–	–	–	–	–	–	–
CC(C)C[C@@H](NC(=O)[C@@H](O)[C@H](N)Cc1ccccc1)C(=O)O	1.68 µM (active)	inactive	–	2.37 µM (active)	inactive	0.75 µM (active)	inactive	0.376 µM (active)	inactive	–	inactive	inactive	–	–	inactive	–	–	–
O=C1CCC(c2ccccc2)(C2CCN(Cc3ccccc3)CC2)C(=O)N1 (configuration not stated)	–	inactive	inactive	inactive	inactive	inactive	inactive	inactive	inactive	inactive	inactive	inactive	–	–	inactive	–	inactive	–
O=C(CCCCCCCCc1cccnc1)N1CCC(C=C(c2ccccc2)c2ccccc2)CC1	27.3 µM (active)	–	43.6 µM (active)	–	–	–	inactive	inactive	–	–	–	–	15.4 µM (active)	inactive	–	–	–	19.5 µM (active)
CCCCCCCCCCCCCCCCC(C(=O)O)C(O)(CC(=O)O)C(=O)O (configuration not stated)	26.6 µM (active)	–	26.8 µM (active)	inactive	inactive	inactive	–	inactive	inactive	–	–	inactive	21.1 µM (active)	29.8 µM (active)	inactive	–	–	–
C[C@@H]1O[C@@H]1P(=O)(O)O	–	inactive	inactive	inactive	inactive	inactive	–	inactive	inactive	–	–	–	–	–	–	–	inactive	–
Cc1ncc(C[n+]2csc(CCOP(=O)(O)O)c2C)c(N)n1	inactive	–	inactive	inactive	inactive	inactive	inactive	inactive	inactive	–	–	–	–	–	–	–	–	–
c1ccc2occc2c1	–	inactive	–	inactive	68.6 µM (active)	68.6 µM (active)	–	–	inactive	inactive	inactive	inactive	–	inactive	inactive	–	inactive	–
CCCC(=O)c1cc(O)c(O)cc1O	–	inactive	–	61.1 µM (active)	–	–	–	–	–	inactive	inactive	inactive	–	–	inactive	–	61.1 µM (active)	–
